About 83,000 compounds went through this panel and 20% of them were active in at least one assay; those are over-represented in the sample as a whole.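 A percent growth of 40 corresponds to 60% growth inhibition; 0 means no net growth; -100 means all cells died. Active threshold: below 10.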 Active and inactive are the calls of the source.
What was measured:
Assay in all cases: NCI-60 one-dose screen, 48 h (100 = growth as untreated, 0 = no growth, -100 = all killed)
Details in all cases: 10 µM
NCI-H23 lung = tested on: NCI-H23 lung
NCI-H226 lung = tested on: NCI-H226 lung
NCI-H322M lung = tested on: NCI-H322M lung
HOP-62 NSCLC = tested on: HOP-62 NSCLC
NCI-H460 lung = tested on: NCI-H460 lung
HOP-92 NSCLC = tested on: HOP-92 NSCLC
A549/ATCC NSCLC = tested on: A549/ATCC NSCLC
786-0 renal = tested on: 786-0 renal
COLO 205 colon = tested on: COLO 205 colon
NCI-H522 lung = tested on: NCI-H522 lung

Row | SMILES | growth (NCI-H23 lung) | growth (NCI-H226 lung) | growth (NCI-H322M lung) | growth (HOP-62 NSCLC) | growth (NCI-H460 lung) | growth (HOP-92 NSCLC) | growth (A549/ATCC NSCLC) | growth (786-0 renal) | growth (COLO 205 colon) | growth (NCI-H522 lung)
1 | c1cc[n+](C2c3ccccc3C([n+]3ccccc3)c3ccccc32)cc1 (centres undefined) | 65.2% (inactive) | 49.6% (inactive) | 84.8% (inactive) | 37.8% (inactive) | 98.8% (inactive) | 20.6% (inactive) | 78.5% (inactive) | 50% (inactive) | 30.8% (inactive) | 
2 | OC(c1ccccn1)C(O)c1ccccn1 (centres undefined) | 97.5% (inactive) | 110% (inactive) | 96.8% (inactive) | 104% (inactive) | 114% (inactive) | 98.9% (inactive) | 95.3% (inactive) | 99.5% (inactive) | 105% (inactive) | 
3 | Cc1ccc(C(=O)c2ccccc2)c(C)c1 | 99.6% (inactive) | 104% (inactive) | 105% (inactive) | 95% (inactive) | 110% (inactive) | 111% (inactive) | 110% (inactive) |  | 109% (inactive) | 
4 | COC(=O)C(O)c1ccccc1 (centres undefined) | 106% (inactive) | 107% (inactive) | 125% (inactive) | 105% (inactive) | 105% (inactive) | 95.6% (inactive) | 115% (inactive) |  | 111% (inactive) | 
5 | O=C(Nc1ccccc1)OCCc1ccccc1 | 108% (inactive) | 103% (inactive) | 116% (inactive) | 103% (inactive) | 103% (inactive) | 82.5% (inactive) | 102% (inactive) | 97.2% (inactive) | 119% (inactive) | 
6 | CCOC(=O)C1=C(Nc2ccc(Br)cc2)C(=O)N(CC)C1 | 98.8% (inactive) | 86.3% (inactive) | 95.6% (inactive) | 85.9% (inactive) | 107% (inactive) | 48.3% (inactive) | 98.8% (inactive) | 91.4% (inactive) | 108% (inactive) | 
7 | CCOC(=O)C(CCC(C)C)C(=O)OCC | 103% (inactive) | 98.2% (inactive) | 112% (inactive) | 105% (inactive) | 106% (inactive) | 93.6% (inactive) | 102% (inactive) | 113% (inactive) | 110% (inactive) | 
8 | CC(=O)C1CCCCC1 | 103% (inactive) | 89.9% (inactive) | 105% (inactive) | 96% (inactive) | 102% (inactive) | 77.5% (inactive) | 97.2% (inactive) | 98.8% (inactive) | 101% (inactive) | 
9 | CCCC1(c2ccccc2)NC(=O)NC1=O (centres undefined) | 110% (inactive) | 97% (inactive) | 124% (inactive) | 102% (inactive) | 109% (inactive) | 78.4% (inactive) | 119% (inactive) |  | 114% (inactive) | 
10 | S=C1NCc2cncnc2N1 | 109% (inactive) | 101% (inactive) | 114% (inactive) | 93.5% (inactive) | 106% (inactive) | 95.6% (inactive) | 98.2% (inactive) | 106% (inactive) | 111% (inactive) | 
11 | CC(=O)c1cc2c(cc1F)C(C)(C)CCC2(C)C | 90.6% (inactive) | 96.9% (inactive) | 96.8% (inactive) | 112% (inactive) | 107% (inactive) | 88% (inactive) | 89% (inactive) | 103% (inactive) | 102% (inactive) | 
12 | CCCCCCCO | 106% (inactive) | 94.7% (inactive) | 92.6% (inactive) | 98.8% (inactive) | 110% (inactive) | 88.7% (inactive) | 102% (inactive) | 110% (inactive) | 118% (inactive) | 
13 | COc1cc(/C=C/C(=O)c2ccccc2)cc(OC)c1OC | 78.1% (inactive) | 98.7% (inactive) | 95.5% (inactive) | 104% (inactive) | 70.7% (inactive) | 76% (inactive) | 89.4% (inactive) | 89% (inactive) | 48% (inactive) | 
14 | O=S(=O)(O)c1ccc(O)c2ccccc12 | 93.4% (inactive) | 102% (inactive) | 110% (inactive) | 107% (inactive) | 115% (inactive) | 98.8% (inactive) | 118% (inactive) | 101% (inactive) | 121% (inactive) | 
15 | C[N+](C)(C)C(=O)c1ccccc1 | 99.5% (inactive) | 102% (inactive) | 118% (inactive) | 101% (inactive) | 119% (inactive) | 102% (inactive) | 101% (inactive) | 109% (inactive) | 109% (inactive) | 
16 | CN(c1ccccc1)c1ncnc2c1ncn2C | 101% (inactive) | 107% (inactive) | 115% (inactive) | 103% (inactive) | 101% (inactive) | 105% (inactive) | 87.3% (inactive) | 106% (inactive) | 105% (inactive) | 
17 | C[C@]12CC[C@@H]3c4ccc(OCC(=O)O)cc4CC[C@H]3[C@@H]1CCC2=O | 94.2% (inactive) | 95.7% (inactive) | 98% (inactive) | 75% (inactive) | 101% (inactive) | 92.1% (inactive) | 93.3% (inactive) | 102% (inactive) | 105% (inactive) | 
18 | CCOC(=O)Nc1nn[nH]n1 | 102% (inactive) | 107% (inactive) | 129% (inactive) | 113% (inactive) | 99.9% (inactive) | 97.3% (inactive) | 103% (inactive) | 105% (inactive) | 107% (inactive) | 
19 | COC(=O)CCCCC1=CCC2C(=O)C=C(O)C2C1 (centres undefined) | 100% (inactive) | 102% (inactive) | 92.4% (inactive) | 91.8% (inactive) | 105% (inactive) | 85.2% (inactive) | 98.7% (inactive) | 99.9% (inactive) | 111% (inactive) | 
20 | CCN=c1cc2sc3cc(NCC)c(C)cc3nc-2cc1C | 5.46% (active) | 64.2% (inactive) | 27.3% (inactive) | 29.4% (inactive) | 1.61% (active) | 16.3% (inactive) | -40.3% (active) | 46.3% (inactive) | -25.8% (active) | 
21 | CCS(=O)(=O)c1cc(=O)[nH]c(=O)[nH]1 | 99.9% (inactive) | 107% (inactive) | 87.4% (inactive) | 106% (inactive) | 106% (inactive) | 162% (inactive) | 102% (inactive) | 100% (inactive) | 113% (inactive) | 
22 | CCCCCC(C)(CC(=O)O)CC(=O)O | 115% (inactive) | 97% (inactive) | 113% (inactive) | 101% (inactive) | 108% (inactive) | 119% (inactive) | 101% (inactive) | 107% (inactive) | 116% (inactive) | 
23 | O=C1OC(c2ccc(F)cc2)CC1CN1CCOCC1 (centres undefined) | 98.8% (inactive) | 107% (inactive) | 102% (inactive) | 101% (inactive) | 108% (inactive) | 94.5% (inactive) | 100% (inactive) | 105% (inactive) | 93.1% (inactive) | 
24 | OC1CCCc2ccccc21 (centres undefined) | 104% (inactive) | 104% (inactive) | 89.6% (inactive) | 104% (inactive) | 101% (inactive) | 112% (inactive) | 51.3% (inactive) | 103% (inactive) | 115% (inactive) | 
25 | C/C(=N\NC(=O)c1ccccc1N)c1ccccc1O | 38.7% (inactive) | 52.8% (inactive) | 26.4% (inactive) | 43.3% (inactive) | 23.5% (inactive) | 18.2% (inactive) | 28.2% (inactive) | 60.6% (inactive) | 9.89% (active) | 
26 | CC1(C)Nc2cccc3c(N=Nc4ccc(N=Nc5ccccc5)c5ccccc45)ccc(c23)N1 | 85.1% (inactive) | 94% (inactive) | 91.4% (inactive) | 93.1% (inactive) | 92.1% (inactive) | 82.6% (inactive) | 99.3% (inactive) | 122% (inactive) | 89.2% (inactive) | 
27 | Oc1ccccc1O | 97.7% (inactive) | 102% (inactive) | 91.2% (inactive) | 95.9% (inactive) | 100% (inactive) | 90.5% (inactive) | 78.1% (inactive) |  | 93.8% (inactive) | 
28 | O=C1Cc2cc(O)ccc2O1 | 111% (inactive) | 103% (inactive) | 94.5% (inactive) | 101% (inactive) | 111% (inactive) |  | 98.7% (inactive) | 103% (inactive) | 117% (inactive) | 88.4% (inactive)
29 | Nc1ncnc2[nH]ncc12 | 17.7% (inactive) | 34.8% (inactive) | 0.523% (active) | 20.9% (inactive) | 12.3% (inactive) | -21.4% (active) | 23% (inactive) |  | 10.8% (inactive) | 
30 | C=CCNc1ccccc1 | 102% (inactive) | 103% (inactive) | 106% (inactive) | 86.9% (inactive) | 108% (inactive) | 88.5% (inactive) | 101% (inactive) |  | 112% (inactive) | 

From PubChem BioAssay (NCI)
